Source: PubChem
In the library only some 4.8% were active in any assay of this set; here they are far more common.
hgDAF12 agonist – agonists of H. glycines DAF-12 nuclear receptor; HEK293 GAL4-hgDAF12 UAS-luciferase reporter, agonist luminescence; normalized to butyrate control; activation, % at 6.8 µM; actives 1.8% (n = 370,000); AID 687014;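 active = activation above a cutoff set at the mean of all screened compounds plus 3 SD, cut at about 10% in these data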
SMARCA2 act – increases SMARCA2 function in MMTV reporter cells. actives 1% (n = 370,000). activation, % at 9.1 µM. MG213 cells, MMTV-luciferase reporter, dexamethasone, overnight; in the data active = activation above about 7.8%
DAX1 inh-1 – DAX1 (NR0B1) inhibition, primary screen; actives 1.1% (n = 370,000); HEK293T StAR-luciferase reporter, SF-1/DAX-1 repression relief; AID 652010; inhibition, % at 6.8 µM;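 active = inhibition above the mean over all tested compounds plus 3 SD, cut at about 3.6% in these data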;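 also: higher inhibition means more luminescence from relief of DAX-1 repression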
DAX1 inh-2 – NR0B1 (DAX1) inhibition; P51843; HEK293 Gal4-DAX1 luciferase reporter, luminescence; inhibition, % at 6.75 µM; actives 0.99% (n = 340,000); AID 504766;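 active = inhibition above the mean over all tested compounds plus 3 SD, cut at about 4.2% in these data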;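 also: inhibition shows as a rise in luminescence from relieved DAX1 repression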
Target sequence (P51843 207-470 limits assumed): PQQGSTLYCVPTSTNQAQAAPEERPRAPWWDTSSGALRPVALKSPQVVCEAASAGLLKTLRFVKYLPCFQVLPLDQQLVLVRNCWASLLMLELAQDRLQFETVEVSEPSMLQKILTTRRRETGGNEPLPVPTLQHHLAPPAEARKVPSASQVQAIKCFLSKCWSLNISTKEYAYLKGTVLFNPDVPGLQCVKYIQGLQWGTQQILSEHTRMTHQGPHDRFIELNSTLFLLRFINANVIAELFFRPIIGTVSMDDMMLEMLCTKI
hcDAF-12 act – activates DAF-12 receptor from parasite H. contortus. HEK293 hcDAF-12 lit1-tk-luc reporter, luminescence; 0% DMSO, 100% Δ7-dafachronic acid. activation, % at 6.8 µM. actives 1.4% (n = 370,000). AID 652067;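 active = activation above the mean of all tested compounds plus 3 SD, cut at about 5.5% in these data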
ssDAF-12 act – activates DAF-12 receptor from parasite S. stercoralis; AID 652126; HEK293 ssDAF-12/GRIP1 lit1-tk-luc reporter, luminescence; % of 3 µM dafachronic acid response; actives 1% (n = 370,000); activation, % at 6.8 µM;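 active = activation above the mean over all tested compounds plus 3 SD, cut at about 0.9% in these data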
A number is an active result; i = inactive; nt = no result given.

SMILES	hgDAF12 agonist	SMARCA2 act	DAX1 inh-1	DAX1 inh-2	hcDAF-12 act	ssDAF-12 act
CCCc1cc(=O)[nH]c(SCc2ccccc2)n1	i	i	i	i	i	i
Nc1ccc(-c2cnc(-c3ccc(N)cc3)nc2)cc1	10.5	i	i	i	i	i
COCCn1c(SCC(=O)Nc2ccc(NC(=O)c3ccco3)c(OC)c2)nc2ccccc2c1=O	i	i	i	i	i	i
CCOc1ccccc1NC(=O)Nc1ccc2c(c1)CCC2	i	i	3.6	i	i	i
Cn1c(N)c(C(c2ccccc2)c2c(N)n(C)c(=O)n(C)c2=O)c(=O)n(C)c1=O	i	i	i	i	i	i
COC(=O)c1ccc(N=NNc2ccccc2)cc1	10.7	i	4.1	i	i	i
CCCCOCCCNC(=O)c1ccc(OC)cc1	i	i	i	i	i	i
Cc1ccn(C(C)CC(=O)N2CCc3ccccc32)n1 (centres undefined)	i	i	i	i	6.2	i
COc1cccc(C2Nc3ccccc3C(=O)N2O)c1O (centres undefined)	i	i	i	i	i	i
O=c1c2ccccc2oc2ccc(-c3ccc4[nH]ccc4c3)cc12	11	i	5.0	i	i	i
Cc1cc(O)c(C=Nc2ccc(Cl)cn2)c(=O)o1	i	i	i	i	i	i
COCc1nnc(NC(=O)c2ccc(S(=O)(=O)N3CCCc4ccccc43)cc2)o1	i	i	i	i	i	i
CC(C(=O)Nc1ccccn1)c1ccccc1 (centres undefined)	i	i	i	i	i	0.9
CCNC(=S)Nc1c(C)n(C)n(-c2ccccc2)c1=O	i	i	i	i	i	i
Cc1cc(C)n(-c2ccc(C(=O)OCC(=O)Nc3cc(Cl)ccc3[N+](=O)[O-])cc2)n1	i	i	i	i	i	1.2
CCC(=O)Nc1ccc(C(=O)N/N=C/c2cc(Br)c(OC)cc2OC)cc1	i	i	i	i	i	1.9
CCc1ccc(C(=O)Nn2c(C)nc3ccccc3c2=O)cc1	i	i	i	i	i	1.0
CCOC(=O)CNC(=O)CSc1nnc(NC(=O)c2ccc(C)cc2)s1	13	i	i	i	6.4	i
Cc1cc(C)n(C)c(=O)c1C#N	i	i	i	i	i	i
Cc1ccc(C(=O)Nc2ccc(Cl)cn2)cc1	12	i	i	i	i	i
Clc1ccc(-c2nnc(SCc3nc4ccccc4[nH]3)o2)c(Cl)c1	i	i	i	i	i	i
COc1ccccc1NC(=O)C(C)OC(=O)c1cc2ccccc2[nH]1 (centres undefined)	i	i	i	i	i	i
COc1ccccc1NC(=S)Nc1ccccn1	i	i	i	i	i	i
Nc1nnc(/C=C/c2ccccc2Cl)s1	12	i	i	i	i	i
COCCCn1cc(CN2CC(N3CCN(CCN(C)C)CC3)CS2(=O)=O)nn1 (centres undefined)	i	i	i	nt	i	i
SMILES	hgDAF12 agonist	SMARCA2 act	DAX1 inh-1	DAX1 inh-2	hcDAF-12 act	ssDAF-12 act
COc1ccc(Br)cc1C(=O)NC(=S)Nc1ccc2[nH]c(=O)[nH]c2c1	i	i	i	i	i	i
CN(C)c1ccc(C(O)Cc2nc3ccccc3n2C)cc1 (centres undefined)	i	i	i	i	5.6	i
Nc1nc(=O)n(C2OC(CO)C(O)C2O)cc1F (centres undefined)	i	i	i	nt	i	i
O=C(Nc1ccccc1F)Nc1cccc2ccc(O)cc12	i	i	i	i	6.2	i
CCC(=O)Nc1nc2ccc3nc(C)sc3c2s1	10.7	i	i	i	i	i
COc1cccc(C2=CC(=O)CCC2)c1	i	i	i	i	i	i
Cc1ccc(CNC(=O)CCCOc2cc(=O)n(C)c3ccccc23)o1	i	i	i	6.4	i	i
COc1ccc(C=C2Cc3ccccc3C2=O)cc1	11	i	i	nt	i	i
O=C(Nc1cccc(O)c1)c1cc(-c2ccco2)on1	11	i	i	i	i	i
O=C(NCc1ccc(F)cc1)C1C2C=CC3(CN(Cc4cccnc4)C(=O)C13)O2 (centres undefined)	i	i	i	i	i	i
Cc1ccc(NC(=O)c2ccc(Cn3cc(Br)cn3)o2)cc1	i	i	i	i	i	i
CN1C2=C(C(=O)CC(C)(C)C2)C(c2cccs2)C2=C1CC(C)(C)CC2=O	i	i	i	5.3	i	i
Cn1cc(S(=O)(=O)CC(=O)Nc2ccc3c(c2)OCO3)c2ccccc21	i	i	i	i	i	i
CO/N=C/NC(=O)N1OC[C@@H]2COc3ccc4ccccc4c3[C@@H]21	i	i	i	i	i	i
O=C(N/N=C/c1ccc2c(c1)OCO2)c1ccc(Cl)cc1Cl	i	i	i	i	i	i
c1ccc2c(c1)Nc1cc3ccccc3cc1S2	i	i	i	i	6.5	i
CCC(CC)c1nnc(NC(=O)c2cc(-c3ccccc3)nc3ccccc23)s1	i	i	i	i	i	i
Cc1ccc(Nc2c(-c3ccc(C)o3)nc3cnccn23)cc1	12	i	i	i	i	i
CCn1nnc(-c2ccccc2NS(=O)(=O)c2ccc(C(=O)OC)cc2)n1	i	i	i	i	i	i
CSc1ccc(CN(C)CC(=O)NCc2ccccc2)cc1	i	i	i	i	i	i
Cc1ccc(OCC(=O)N/N=C2/SCC(=O)N2Cc2ccco2)cc1	i	i	i	6.9	i	i
CC(=O)Nc1ccc(Nc2nnc(-c3ccc(O)cc3)c3ccccc23)cc1	i	i	i	i	i	i
CCC(=O)Nc1ccc(S(=O)(=O)c2ccc(NC(=O)CC)cc2)cc1	i	i	i	i	i	i
O=C(CSc1nnc(NC(=O)c2ccccc2F)s1)NCC1CCCO1 (centres undefined)	i	i	3.8	i	i	i
Cn1c(C(=O)N[C@@H](C(=O)O)c2ccccc2)cc2cc(Cl)ccc21	i	i	i	i	5.9	i
SMILES	hgDAF12 agonist	SMARCA2 act	DAX1 inh-1	DAX1 inh-2	hcDAF-12 act	ssDAF-12 act
COc1ccc(N2CCN(C(=O)C3CCCN(S(=O)(=O)c4ccc5c(c4)oc(=O)n5C)C3)CC2)cc1 (centres undefined)	i	i	i	i	i	i
Nc1ccc(S(=O)(=O)N2CCC(Cc3ccccc3)CC2)cc1	i	i	i	i	i	i
CC(C)(C)N=Cc1cc(-c2ccccc2)sc1O	12.1	i	i	i	i	i
COc1ccc(-c2nnc(-c3ccccc3O)o2)cc1	12.2	i	i	i	i	i
Cc1ccc(Nc2nc(CSc3nnnn3C)cs2)cc1	11	i	i	i	i	i
O=C(NC(c1ccc(F)cc1)c1ccc2ccccc2n1)C1CCN(Cc2ccc3ccccc3n2)CC1 (centres undefined)	i	i	i	nt	i	i
Cc1ccc2c(c1)N(CC(=O)NCCc1c[nH]c3ccccc13)C(=O)CO2	i	i	i	i	i	0.9
O=C(N/N=C\c1cccnc1)c1ccccc1O	i	i	i	i	i	i
NS(=O)(=O)c1ccc(CCNC(=O)Cc2ccccc2[N+](=O)[O-])cc1	i	i	i	i	i	i
COc1ccc(C(=O)/C=C/Nc2cccc(C)n2)cc1OC	11	i	i	i	i	i
N#Cc1c(NC(=S)NC(=O)c2ccccc2)sc2c1CCCC2	i	i	i	i	i	i
